Assay results taken from PubChem BioAssay (EPA / NIEHS).
Calls of active or inactive are those of the source. Rule for the calls: active = hit-call score of the fitted dose curve at least 0.9, where 1 is the maximum; inactive = score below 0.9.

What was measured:
Settings in all cases: mRNA level, 48 h; actives raise or lower the signal
[1] = read-out: Cytochrome P450 3A4 (Homo sapiens) (UniProt P08684); assay: LTEA_HepaRG_CYP3A4: Life Technologies and Expression Analysis (LTEA) Assay for CYP3A4 using HepaRG (AID 2283487)
Outline: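 In a human hepatic line (HepaRG), duplicate wells were treated 48 h with up to 100 uM chemical in half-log dilutions. Endpoint: CYP3A4 mRNA induction or loss relative to 0.5% DMSO vehicle, by qRT-PCR.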

[2] = read-out: DNA damage-inducible transcript 3 (DDIT3), DDIT3 (gene 1649); assay: LTEA_HepaRG_DDIT3: Life Technologies and Expression Analysis (LTEA) Assay for DNA damage-inducible transcript 3 (DDIT3) using HepaRG (AID 2283488)
Outline: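 Changes in DDIT3 transcript, in either direction relative to 0.5% DMSO vehicle, were quantified by TaqMan qRT-PCR after 48 h chemical exposure of HepaRG cells at 8 concentrations, maximum 100 uM.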

[3] = read-out: Pro-epidermal growth factor (Homo sapiens) (UniProt P01133); assay: LTEA_HepaRG_EGF: Life Technologies and Expression Analysis (LTEA) Assay for Epidermal growth factor (EGF) using HepaRG (AID 2283489)
Outline: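 Differentiated human HepaRG cells, plated 48 h then switched to serum-free induction medium, were exposed for 48 h to test chemicals (8-point half-log series, top 100 uM, 0.5% DMSO). EGF mRNA was quantified by qRT-PCR, normalized to ACTB, GAPDH, POLR2A.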

[4] = read-out: Early growth response protein 1 (EGR1) transcription factor, EGR1 (gene 1958); assay: LTEA_HepaRG_EGR1: Life Technologies and Expression Analysis (LTEA) Assay for Early growth response protein 1 (EGR1) transcription factor using HepaRG (AID 2283490)
Outline: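 Differentiated HepaRG cells in serum-free induction medium exposed 48 hours, duplicate, to 8 half-log concentrations up to 100 uM in 0.5% DMSO. EGR1 mRNA measured by TaqMan qRT-PCR, normalized to ACTB, GAPDH, POLR2A; bidirectional fit versus DMSO.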

[5] = read-out: Ezrin (EZR), EZR (gene 7430); assay: LTEA_HepaRG_EZR: Life Technologies and Expression Analysis (LTEA) Assay for Ezrin (EZR) using HepaRG (AID 2283491)
Outline: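 Gain or loss of EZR mRNA is scored relative to 0.5% DMSO in human HepaRG cultures treated 48 h with test chemicals in duplicate, eight half-log concentrations from 100 uM.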

[6] = read-out: Cytochrome P450 3A7 (Homo sapiens) (UniProt P24462); assay: LTEA_HepaRG_CYP3A7: Life Technologies and Expression Analysis (LTEA) Assay for CYP3A7 using HepaRG (AID 2283492)
Outline: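 HepaRG cells plated 48 h, then dosed in serum-free induction medium for 48 h at 8 concentrations (top 100 uM, half-log steps, 0.5% DMSO). CYP3A7 mRNA by qRT-PCR, normalised to ACTB/GAPDH/POLR2A; bidirectional fit versus DMSO.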

CYP3A5 (gene 1577) = assay: LTEA_HepaRG_CYP3A5: Life Technologies and Expression Analysis (LTEA) Assay for CYP3A5 using HepaRG (AID 2283493)
Outline: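 mRNA induction or loss of CYP3A5 assessed in HepaRG after 48 h dosing, 100 uM top concentration, duplicate wells; TaqMan qRT-PCR with ACTB, GAPDH, POLR2A normalization; 0.5% DMSO as negative control.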

[7] = read-out: Fatty Acid-Binding Protein 1 (FABP1), FABP1 (gene 2168); assay: LTEA_HepaRG_FABP1: Life Technologies and Expression Analysis (LTEA) Assay for Fatty Acid-Binding Protein 1 (FABP1) using HepaRG (AID 2283494)
Outline: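 Differentiated human HepaRG cells exposed 48 h in serum-free induction medium to eight half-log concentrations up to 100 uM (0.5% DMSO), duplicate. FABP1 mRNA by qRT-PCR, normalised to ACTB, GAPDH, POLR2A; bidirectional fitting against DMSO.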

[8] = read-out: Cytochrome P450 4A22 (Homo sapiens) (UniProt Q5TCH4); assay: LTEA_HepaRG_CYP4A22: Life Technologies and Expression Analysis (LTEA) Assay for Cytochrome P450 4A22 (CYP4A22) using HepaRG (AID 2283495)
Outline: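 qRT-PCR of CYP4A22 mRNA (Fluidigm TaqMan, normalized to three housekeeping genes) after 48 h chemical exposure of HepaRG cells; 8-point half-log series, top 100 uM, 0.5% DMSO vehicle. Bidirectional curve fitting vs DMSO baseline.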

[9] = read-out: Glutathione S-Transferase (GSTA2), GSTA2 (gene 2939); assay: LTEA_HepaRG_GSTA2: Life Technologies and Expression Analysis (LTEA) Assay for Glutathione S-Transferase (GSTA2) using HepaRG (AID 2283497)
Outline: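 Differentiated human HepaRG cells were exposed in duplicate for 48 h in serum-free induction medium, 8 points from 100 uM top in half-log steps, 0.5% DMSO. GSTA2 mRNA was measured by TaqMan qRT-PCR, normalized to ACTB, GAPDH and POLR2A; bidirectional fit versus DMSO.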

[10] = read-out: Glutamate-cysteine ligase catalytic (GCLC), GCLC (gene 2729); assay: LTEA_HepaRG_GCLC: Life Technologies and Expression Analysis (LTEA) Assay for Glutamate-cysteine ligase catalytic (GCLC) using HepaRG (AID 2283498)
Outline: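 Differentiated HepaRG cells exposed 48 h in serum-free induction medium, eight-point half-log series topping at 100 uM in 0.5% DMSO, duplicates. GCLC mRNA by qRT-PCR normalized to ACTB, GAPDH and POLR2A, fitted bidirectionally versus DMSO.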

[11] = read-out: growth arrest and DNA damage 45 (GADD45G), GADD45G (gene 10912); assay: LTEA_HepaRG_GADD45G: Life Technologies and Expression Analysis (LTEA) Assay for growth arrest and DNA damage 45 (GADD45G) using HepaRG (AID 2283499)
Outline: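 Differentiated human HepaRG cells in serum-free induction medium were exposed for 48 h to 8 half-log concentrations up to 100 uM in 0.5% DMSO, in duplicate. GADD45G mRNA was measured by TaqMan qRT-PCR, normalised to ACTB, GAPDH and POLR2A, and fitted bidirectionally against DMSO.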

[12] = read-out: Glutamate-cysteine ligase regulatory (GCLM), GCLM (gene 2730); assay: LTEA_HepaRG_GCLM: Life Technologies and Expression Analysis (LTEA) Assay for Glutamate-cysteine ligase regulatory (GCLM) using HepaRG (AID 2283500)
Outline: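 Human liver HepaRG cultures receive test chemicals for 48 hours at up to 100 uM in 0.5% DMSO. GCLM expression is measured by qRT-PCR and analysed for increases or decreases against vehicle.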

[13] = read-out: Glutathione S-transferase M3 (GSTM3), GSTM3 (gene 2947); assay: LTEA_HepaRG_GSTM3: Life Technologies and Expression Analysis (LTEA) Assay for Glutathione S-transferase M3 (GSTM3) using HepaRG (AID 2283501)
Outline: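 Differentiated HepaRG cells in serum-free induction medium were exposed in duplicate for 48 h to 8 half-log concentrations up to 100 uM in 0.5% DMSO. GSTM3 mRNA was measured by TaqMan qRT-PCR, normalized to ACTB/GAPDH/POLR2A, and fitted bidirectionally versus DMSO.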

[14] = read-out: Heat shock 70 kDa protein 1 (HSPA1A), gene 3303; assay: LTEA_HepaRG_HSPA1A: Life Technologies and Expression Analysis (LTEA) Assay for Heat shock 70 kDa protein 1 (HSPA1A) using HepaRG (AID 2283502)
Outline: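 HSPA1A induction in human HepaRG liver cells is measured after 48 h of chemical treatment (100 uM maximum, 0.5% DMSO vehicle). Expression comes from qRT-PCR normalized to endogenous controls.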

[15] = read-out: Hypoxia-inducible factor 1-alpha (Homo sapiens) (UniProt Q16665); assay: LTEA_HepaRG_HIF1A: Life Technologies and Expression Analysis (LTEA) Assay for Hypoxia-inducible factor 1 (HIF1A) Trancription factor using HepaRG (AID 2283503)
Outline: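 HepaRG, 48 h exposure, 8-pt half-log series from 100 uM, 0.5% DMSO vehicle, duplicates. Readout: HIF1A transcript by qRT-PCR (Fluidigm array), housekeeping-normalised. Bidirectional curve fit vs DMSO baseline.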

[16] = read-out: 3-Hydroxy-3-Methylglutaryl-CoA Synthase 2 (HMGCS2), HMGCS2 (gene 3158); assay: LTEA_HepaRG_HMGCS2: Life Technologies and Expression Analysis (LTEA) Assay for 3-Hydroxy-3-Methylglutaryl-CoA Synthase 2 (HMGCS2) using HepaRG (AID 2283504)
Outline: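 Differentiated human HepaRG cells were exposed in duplicate for 48 h in serum-free induction medium to eight concentrations (top 100 uM, half-log steps, 0.5% DMSO). HMGCS2 mRNA was quantified by TaqMan qRT-PCR, normalised to ACTB, GAPDH and POLR2A, then fitted bidirectionally against DMSO.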

HGF (gene 3082) = assay: LTEA_HepaRG_HGF: Life Technologies and Expression Analysis (LTEA) Assay for Hepatocyte Growth Facto (HGF) using HepaRG (AID 2283505)
Outline: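 Differentiated human HepaRG cells in serum-free induction medium were exposed in duplicate for 48 h to eight concentrations (top 100 uM, half-log steps, 0.5% DMSO). HGF mRNA was quantified by qRT-PCR, normalized to ACTB, GAPDH and POLR2A.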

[17] = read-out: Insulin Like Growth Factor 1 (IGF1), IGF1 (gene 3479); assay: LTEA_HepaRG_IGF1: Life Technologies and Expression Analysis (LTEA) Assay for Insulin Like Growth Factor 1 (IGF1) using HepaRG (AID 2283506)
Outline: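 Using human HepaRG liver cells, IGF1 transcript induction or suppression is measured 48 h after dosing across eight concentrations capped at 100 uM. Values derive from bidirectional concentration-response fitting with DMSO as baseline.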

[18] = read-out: Cytochrome P450 7A1 (Homo sapiens) (UniProt P22680); assay: LTEA_HepaRG_CYP7A1: Life Technologies and Expression Analysis (LTEA) Assay for Cytochrome P450 7A1 (CYP7A1) using HepaRG (AID 2283496)
Outline: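 Gene expression endpoint in human HepaRG liver cells treated for 48 h with test chemicals (up to 100 uM, 0.5% DMSO). Values come from bidirectional concentration-response fitting versus DMSO.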

Measured: AC50

Chain of Hypoxia-inducible factor 1-alpha (Homo sapiens) (Q16665 whole entry, looked up): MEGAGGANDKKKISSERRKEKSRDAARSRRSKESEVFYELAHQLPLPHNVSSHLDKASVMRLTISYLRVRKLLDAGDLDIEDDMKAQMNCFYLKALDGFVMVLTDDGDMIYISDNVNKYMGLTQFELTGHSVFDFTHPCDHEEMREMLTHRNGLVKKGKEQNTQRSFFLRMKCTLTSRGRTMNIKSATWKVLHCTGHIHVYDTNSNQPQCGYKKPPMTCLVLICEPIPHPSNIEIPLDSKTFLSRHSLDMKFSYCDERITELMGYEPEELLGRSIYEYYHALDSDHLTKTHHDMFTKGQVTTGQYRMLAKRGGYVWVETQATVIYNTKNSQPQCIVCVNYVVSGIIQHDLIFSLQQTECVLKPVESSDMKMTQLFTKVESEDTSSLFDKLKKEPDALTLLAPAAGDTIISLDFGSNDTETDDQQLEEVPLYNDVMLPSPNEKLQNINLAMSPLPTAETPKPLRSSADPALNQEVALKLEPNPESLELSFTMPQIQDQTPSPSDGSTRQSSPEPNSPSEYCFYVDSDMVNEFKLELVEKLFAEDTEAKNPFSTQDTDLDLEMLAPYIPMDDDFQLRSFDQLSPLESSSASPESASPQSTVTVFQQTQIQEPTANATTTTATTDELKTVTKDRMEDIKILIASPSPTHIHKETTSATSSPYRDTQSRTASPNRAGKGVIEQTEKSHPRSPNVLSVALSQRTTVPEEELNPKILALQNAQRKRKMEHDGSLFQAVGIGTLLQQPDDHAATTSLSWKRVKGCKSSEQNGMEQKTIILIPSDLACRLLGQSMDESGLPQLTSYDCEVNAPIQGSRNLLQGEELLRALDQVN
Chain of Cytochrome P450 3A4 (Homo sapiens) (P08684 whole entry, looked up): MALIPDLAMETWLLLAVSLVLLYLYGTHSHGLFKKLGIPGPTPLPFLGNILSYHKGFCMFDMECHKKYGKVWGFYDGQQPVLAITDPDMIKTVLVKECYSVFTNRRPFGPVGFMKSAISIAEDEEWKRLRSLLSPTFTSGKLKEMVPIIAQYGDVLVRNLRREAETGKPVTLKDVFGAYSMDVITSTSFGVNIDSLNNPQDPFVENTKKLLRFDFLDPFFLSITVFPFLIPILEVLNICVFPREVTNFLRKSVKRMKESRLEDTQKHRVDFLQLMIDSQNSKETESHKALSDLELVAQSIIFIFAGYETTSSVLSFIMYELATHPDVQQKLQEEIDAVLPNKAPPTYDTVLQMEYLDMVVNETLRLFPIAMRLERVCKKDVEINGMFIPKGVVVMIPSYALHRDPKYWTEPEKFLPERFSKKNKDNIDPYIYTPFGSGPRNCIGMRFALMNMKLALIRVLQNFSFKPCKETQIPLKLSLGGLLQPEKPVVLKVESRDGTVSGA
Chain of Cytochrome P450 3A7 (Homo sapiens) (P24462 whole entry, looked up): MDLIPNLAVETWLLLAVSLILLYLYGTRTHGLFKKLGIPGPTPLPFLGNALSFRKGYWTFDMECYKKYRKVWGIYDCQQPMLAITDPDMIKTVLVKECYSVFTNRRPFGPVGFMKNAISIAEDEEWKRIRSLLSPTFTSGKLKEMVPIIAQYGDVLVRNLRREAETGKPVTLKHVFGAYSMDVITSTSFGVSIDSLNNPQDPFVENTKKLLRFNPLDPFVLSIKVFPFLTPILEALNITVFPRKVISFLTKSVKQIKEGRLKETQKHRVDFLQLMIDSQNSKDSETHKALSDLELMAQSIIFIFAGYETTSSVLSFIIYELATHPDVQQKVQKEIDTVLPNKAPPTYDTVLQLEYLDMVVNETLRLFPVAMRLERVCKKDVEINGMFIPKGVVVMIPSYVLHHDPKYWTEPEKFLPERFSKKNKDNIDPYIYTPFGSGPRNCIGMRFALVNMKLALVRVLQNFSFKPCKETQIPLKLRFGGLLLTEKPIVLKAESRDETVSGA

S=C1NCCN1
active: [14] 0.277 µM
not listed: [18]
inactive: all other assays above

CC(C)N(C(=O)SCC(Cl)=C(Cl)Cl)C(C)C
not listed: [13]
inactive: all other assays above

CCCOCC(=Nc1ccc(Cl)cc1C(F)(F)F)n1ccnc1
active: [1] 73.5 µM | [2] 72.4 µM | [6] 23 µM | CYP3A5 (gene 1577) 71 µM | [7] 14.6 µM | [8] 15.8 µM | [9] 35 µM | [10] 91 µM | [14] 81.9 µM | [15] 87.3 µM | [16] 53.2 µM | [17] 12.1 µM
inactive: [3] | [4] | [5] | [11] | [12] | [13] | HGF (gene 3082)

CNc1cnn(-c2cccc(C(F)(F)F)c2)c(=O)c1Cl
active: [1] 31.5 µM | [3] 29.8 µM | [7] 26 µM | [10] 28 µM | [12] 30.1 µM | [16] 9.92 µM | [17] 36.9 µM
not listed: [18]
inactive: all other assays above
